Rows were chosen to be rich in hits. Some 0.38% of all compounds tested hit in one or more screens of this group.
USP2a block: blocks human ubiquitin-specific protease USP2a | O75604 | USP2 core, Ub-CHOP2 coupled fluorogenic reporter, 485/531 | Potency, µM (doses to about 38.3 µM), without a hit: at the highest dose activity change, negative = inhibition, most hits filed as inhibitors | 330,000 compounds, 0.01% hits | AID 463254;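 further: potency means the concentration at half of the fitted maximal effect; plate controls were DMSO wells for no effect and full inhibition by NEM control for full effect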
Target sequence (O75604 whole entry, looked up): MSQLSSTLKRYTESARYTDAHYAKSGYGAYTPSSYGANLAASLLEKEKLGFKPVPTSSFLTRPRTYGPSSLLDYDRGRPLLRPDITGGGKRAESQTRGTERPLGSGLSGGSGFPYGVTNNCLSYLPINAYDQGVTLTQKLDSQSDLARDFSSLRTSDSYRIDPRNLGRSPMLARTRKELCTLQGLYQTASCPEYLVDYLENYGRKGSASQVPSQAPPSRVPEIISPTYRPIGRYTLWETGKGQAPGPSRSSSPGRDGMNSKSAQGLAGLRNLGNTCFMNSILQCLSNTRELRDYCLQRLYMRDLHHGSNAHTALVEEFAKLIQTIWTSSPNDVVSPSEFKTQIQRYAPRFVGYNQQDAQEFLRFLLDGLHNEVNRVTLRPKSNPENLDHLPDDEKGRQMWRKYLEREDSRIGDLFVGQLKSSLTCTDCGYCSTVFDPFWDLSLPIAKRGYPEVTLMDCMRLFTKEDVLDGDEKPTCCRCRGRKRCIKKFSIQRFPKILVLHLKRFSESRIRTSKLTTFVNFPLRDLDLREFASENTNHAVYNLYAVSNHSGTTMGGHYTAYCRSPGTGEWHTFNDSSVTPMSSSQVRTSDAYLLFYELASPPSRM
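Cell-free coupled assay: 10nM USP2 core preincubated 30min RT with compound in Tris-HCl pH 8.0/CaCl2/CHAPS buffer, then 25nM Ub-CHOP2 and 25nM reporter substrate; fluorescence (Ex 485/Em 531) read after 60min RT, normalized to NEM inhibition, concentration-response curves fitted.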
TexasRed fluor: counter-screen for TRb-SRC2 inhibitors: fluorescence interference; TRb/SRC2 Texas Red total fluorescence interference; AID 1479; 280,000 compounds, 0.29% hits; Potency, µM (series often up to 106 µM), without a hit: at the highest dose fluorescence change, negative = quenching; active means well fitted curve in either direction with a large enough effect; inconclusive means small, poorly fitted or top-dose-only effect; further: potency means the concentration at half of the fitted maximal effect; on the % scale 0 is the no-effect control and ±100 the full control effect
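Human TRβ ligand-binding domain (0.6 uM) and Texas Red SRC2 peptide (20 nM) in Tris buffer with 1 uM T3 and 5% DMSO were incubated with pinned compound for 5 hr at ambient temperature. Total fluorescence was computed as S + 2P (555/632 nm).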
TSHR antag: human thyrotropin receptor antagonism; 330,000 compounds, 0.2% hits; activity change, negative = inhibition, % at 11.5 µM; AID 504810; TSHR-expressing cells, TSH-stimulated cAMP HTRF, 2 h; stronger effect = lower value;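 active means activity change below a set negative limit, meaning inhibition stronger than a set level, cut at about -70% in these data; inconclusive means activity change between two set negative limits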; further: on the % scale 0 is the no-effect control and ±100 the full control effect
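Antagonism was scored as loss of TSH-driven cAMP in TSHR cells, stimulated with 4nM TSH (EC80) for 2 hours at 37 deg C and detected by homogeneous HTRF competition immunoassay.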
TRb-SRC2 inh: disrupts binding of human TR beta to SRC2. TRbeta-SRC2 peptide binding, fluorescence polarization; receptor liganded with 1 µM T3. Potency, µM (highest dose often 106 µM), for the others: top-dose activity change, negative = inhibition, usual class: inhibitors. 280,000 compounds, 0.065% hits;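 further: potency means the concentration at half of the fitted maximal effect; plate controls were bound peptide for no effect and peptide without receptor for full effect; nearly all actives have a fitted effect of over 50% in size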
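A fluorescence polarization screen tested compounds at multiple concentrations against complex formation between 0.6 uM TRb ligand-binding domain and 20 nM Texas Red SRC2 peptide, with 1 uM T3 present; readout after 5 hr.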
CBFb RUNX1 block: blocks binding between human CBF-beta and RUNX1. Q01196+Q13951. Potency, µM (highest dose often 59.8 µM), without a hit: top-dose activity, negative = inhibition, most hits filed as inhibitors. AlphaScreen CBFb-His/RUNX1-biotin binding, biochemical. 230,000 tested, under 10 active; further: % of control where 0% means no effect
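AlphaScreen binding: CBFb-His and RUNX1-biotin (30 nM each) preincubated 20 min, compound added for 15 min, then nickel and streptavidin beads for 90 min, all at room temperature. Disruption of the interaction by any mechanism counts as activity.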
Eya2 inh: Eya2 (human) phosphatase inhibition. 330,000 compounds, 0.006% hits. Potency, µM (top dose mostly 76.9 µM), inactives show at the top dose activity, negative = inhibition, most hits filed as inhibitors. AID 488837. O00167. recombinant Eya2, OMFP fluorescence dephosphorylation (OMFP is methylfluorescein phosphate); further: potency means the concentration at half of the fitted maximal effect; on the % scale 0 is the no-effect control and ±100 the full control effect
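Eya2 (0.2 uM) preincubated 10 min at ambient with compound, then OMFP substrate added at 50 uM; 10 min reaction in 50 mM HEPES pH 7.5, 50 mM NaCl, 5 uM MgCl2, 0.05% BSA, 1 mM DTT. Fluorescence read at Ex 485/Em 525 nm.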
Numbers without * were called inactive; ? = inconclusive; / = not tested or not shown; [ ] = another dose, or the depositor's remark. Unless noted, the call rests on the fitted dose curve; in most records, active means well fitted curve in the direction sought with a large enough effect; inconclusive means small, poorly fitted or top-dose-only effect, or another doubt; inactive means no such curve, though single readings can be large; an effect the other way counts as inactive or inconclusive.

SMILES	USP2a block	TexasRed fluor	TSHR antag	TRb-SRC2 inh	CBFb RUNX1 block	Eya2 inh
CC(=O)c1[nH]c(C)c(C(=O)NCc2ccc(Cl)cc2)c1C	/	1122µM*[quencher]	/	-25%	/	/
Cc1cccc2cc(/C=N/NC(=O)c3ccccc3O)c(Cl)nc12	1%	-2%	-72*	2%	3%	2%
COc1ccc2cc(/C=C3\SC(=S)NC3=O)c(N3CCOCC3)nc2c1	1%	-6%	-80*	7%	-9%	6%
CC(C)C[C@H](NC(=O)[C@@H](Cc1c[nH]c2ccccc12)NC(=O)[C@H](Cc1ccc(O)cc1)NC(=O)[C@H](CO)NC(=O)[C@H](Cc1c[nH]c2ccccc12)NC(=O)[C@H](Cc1cnc[nH]1)NC(=O)[C@@H]1CCC(=O)N1)C(=O)N[C@@H](CCCN=C(N)N)C(=O)N1CCC[C@H]1C(=O)NCC(N)=O	/	-4%	/	-1%	?	/
Nc1c(C(=O)NCC2CCCO2)sc2nc3c(c(-c4ccco4)c12)CC/C3=C\c1ccco1 (stereo not given)	?	11µM*[quencher]	-9	9%	/	7%
CCOc1ccc(/C=N/NC(=O)c2cc(-c3ccco3)nc3ccccc23)cc1	-1%	1%	3	3%	-16%	1%
CCn1c(=S)sc2c(=O)n(CC(=O)Nc3ccccc3C(F)(F)F)c(C)nc21	5%	/	-127*	/	/	2%
COc1ccc(OCC(=O)NCC(c2ccc(OC)cc2)N2CCOCC2)cc1 (stereo not given)	/	89µM*[quencher]	/	-25%	/	/
CCSC[C@H](NC(=O)[C@H](C)N)C(=O)N[C@@H](CC(=O)O)C(=O)N[C@H](C(=O)N[C@@H](C)C(=O)N[C@H](C(=O)N[C@@H](CSCC)C(=O)N[C@H](C(=O)N[C@H](C(=O)N[C@@H](Cc1cnc[nH]1)C(=O)N[C@@H](CCCNC(=N)N)C(=O)N[C@@H](CC(C)C)C(=O)N[C@@H](C)C(=O)NCC(=O)N[C@@H](CC(C)C)C(=O)N[C@@H](CC(C)C)C(=O)N[C@@H](CO)C(=O)N[C@@H](CCCNC(=N)N)C(=O)N[C@@H](CO)C(=O)NCC(=O)NCC(=O)N[C@H](C(=O)N[C@H](C(=O)N[C@@H](CCCCN)C(=O)N[C@@H](CC(N)=O)C(=O)N[C@@H](CC(N)=O)C(=O)N[C@@H](Cc1ccccc1)C(=O)N[C@H](C(=O)N1CCC[C@H]1C(=O)N[C@H](C(=O)N[C@@H](CC(N)=O)C(=O)N[C@H](C(=O)NCC(=O)N[C@@H](CO)C(=O)N[C@@H](CCCCN)C(=O)N[C@@H](C)C(=O)N[C@@H](Cc1ccccc1)C(N)=O)C(C)C)[C@@H](C)O)C(C)C)C(C)C)C(C)C)[C@@H](C)O)C(C)C)[C@@H](C)O)[C@@H](C)O	/	-1%	/	0%	7%	/
CCCc1cc(=O)[nH]c(Nc2cc(Cl)cc(Cl)c2)n1	/	4%	/	-2%	/	/
CCCCC(CC)COC(=O)CS (stereo not given)	/	0%[201 µM]	/	6%[201 µM]	/	/
C/C(=N\NC(=O)c1cc2ccccc2cc1O)c1ccc2c(c1)OCO2	-11%	35µM*[quencher]	-12	23%	4%	-2%
Cc1ccc(-c2cc3nccc(-c4cc([N+](=O)[O-])ccc4O)n3n2)cc1	/	45µM*[quencher]	/	-6%	/	/
O=C(CSc1ccccn1)Nc1cccc2ccccc12	0%	1%	-116*	4%	-2%	-5%
COc1ccc(NC(=O)C2CCN(C3=NS(=O)(=O)C(c4ccc(C)c(C)c4)=C3C)CC2)c(OC)c1	/	224µM*[quencher]	/	?	/	/
COc1ccc(S(=O)(=O)NN(C)C)cc1N(C)S(=O)(=O)c1ccc(Cl)cc1	2%	4%	5	4%	4%	4%
Cc1ccc(OCC(=O)NCC2(N3CCOCC3)CCCCC2)cc1C	/	13µM*[quencher]	/	-11%	/	/
C/C(=N\Nc1ccc([N+](=O)[O-])cc1)c1ccc(N)cc1	0%	0.32µM*[quencher]	18	-27%[53 µM]	-3%	5%
COc1ccc(NC(=O)Cn2c(=O)nc(-c3ccccc3)c3ccccc32)cc1OC	/	-1%	/	-1%	/	/
Cc1cccc(NC(=O)CSc2nc(C)cc(C)c2C(=O)Nc2ccc(Cl)cc2)c1	/	6%	/	2%	/	/
COc1cccc(/C=C/C(=O)OCC(=O)NCC2CCCO2)c1OC (stereo not given)	1%	71µM*[quencher]	17	-17%[53 µM]	-2%	18%
O=C(c1ccc2c(c1)OCO2)N1CCN(S(=O)(=O)c2ccc(Cl)cc2)CC1	3%	/	-96*	/	/	-1%
CNc1nc(=O)n(C2CCC(O)CC2)c(=O)n1C (stereo not given)	/	-1%[201 µM]	/	2%[201 µM]	/	/
O=C1CCCCCCCCCCC1	/	0%[201 µM]	/	-4%[201 µM]	/	/
O=C(Nc1nc2ccc(F)cc2s1)C1CCN(S(=O)(=O)c2cc([N+](=O)[O-])ccc2Cl)CC1	-4%	-11%	-92*	2%	?	0%
Cc1ccc2oc(-c3cc(NC(=O)c4oc5ccccc5c4C)ccc3Cl)nc2c1	/	8%	/	-9%	/	/
CCO/C(=C/c1sc2ccc(OC)cc2[n+]1CCCS(=O)(=O)[O-])CC	1%	5%	16	-19%	5%	6%

From PubChem BioAssay
